{
  "source": "ChEMBL document CHEMBL3988442",
  "about": "“University of Dundee, Small-Polar-MMV Screening Library” (2021)",
  "parameters_in_all_cases": "scale not given: direction of the effect not stated beside the values",
  "key": {"[1]": {"target": "Protein translocase subunit SecA (Escherichia coli (strain K12)) (UniProt P10408)", "sequence (P10408 whole entry)": "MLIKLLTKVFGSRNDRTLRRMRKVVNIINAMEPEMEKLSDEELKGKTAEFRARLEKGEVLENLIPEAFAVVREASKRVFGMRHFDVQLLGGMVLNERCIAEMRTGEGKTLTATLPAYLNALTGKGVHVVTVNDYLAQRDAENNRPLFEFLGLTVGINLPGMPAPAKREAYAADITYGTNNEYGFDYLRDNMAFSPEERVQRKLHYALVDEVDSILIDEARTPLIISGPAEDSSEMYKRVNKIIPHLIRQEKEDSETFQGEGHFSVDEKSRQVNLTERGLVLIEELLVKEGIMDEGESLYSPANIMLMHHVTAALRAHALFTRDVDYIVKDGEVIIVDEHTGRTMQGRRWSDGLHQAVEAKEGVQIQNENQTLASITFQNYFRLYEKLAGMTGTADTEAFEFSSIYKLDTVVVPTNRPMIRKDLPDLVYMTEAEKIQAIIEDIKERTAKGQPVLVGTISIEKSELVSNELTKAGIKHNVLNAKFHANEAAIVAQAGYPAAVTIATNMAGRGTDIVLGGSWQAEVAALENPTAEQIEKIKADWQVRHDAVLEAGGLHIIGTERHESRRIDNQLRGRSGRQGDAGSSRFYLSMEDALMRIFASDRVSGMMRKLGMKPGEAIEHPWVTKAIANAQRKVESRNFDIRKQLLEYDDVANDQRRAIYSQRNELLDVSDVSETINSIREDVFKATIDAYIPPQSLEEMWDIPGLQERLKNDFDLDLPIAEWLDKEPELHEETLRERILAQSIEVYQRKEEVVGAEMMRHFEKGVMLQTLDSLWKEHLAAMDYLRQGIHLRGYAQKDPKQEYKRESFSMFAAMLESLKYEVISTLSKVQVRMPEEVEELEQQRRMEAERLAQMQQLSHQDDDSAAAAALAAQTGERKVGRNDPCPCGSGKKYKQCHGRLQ", "assay": "Assay to Identify E. coli SecA ATPase Inhibitors", "format": "functional", "conditions": "30 µM"}, "[2]": {"target": "T1, Ubiquitin-activating enzyme e1, putative (Leishmania donovani (strain BPK282A1)) (UniProt E9BSI1)", "T1 sequence (whole entry)": "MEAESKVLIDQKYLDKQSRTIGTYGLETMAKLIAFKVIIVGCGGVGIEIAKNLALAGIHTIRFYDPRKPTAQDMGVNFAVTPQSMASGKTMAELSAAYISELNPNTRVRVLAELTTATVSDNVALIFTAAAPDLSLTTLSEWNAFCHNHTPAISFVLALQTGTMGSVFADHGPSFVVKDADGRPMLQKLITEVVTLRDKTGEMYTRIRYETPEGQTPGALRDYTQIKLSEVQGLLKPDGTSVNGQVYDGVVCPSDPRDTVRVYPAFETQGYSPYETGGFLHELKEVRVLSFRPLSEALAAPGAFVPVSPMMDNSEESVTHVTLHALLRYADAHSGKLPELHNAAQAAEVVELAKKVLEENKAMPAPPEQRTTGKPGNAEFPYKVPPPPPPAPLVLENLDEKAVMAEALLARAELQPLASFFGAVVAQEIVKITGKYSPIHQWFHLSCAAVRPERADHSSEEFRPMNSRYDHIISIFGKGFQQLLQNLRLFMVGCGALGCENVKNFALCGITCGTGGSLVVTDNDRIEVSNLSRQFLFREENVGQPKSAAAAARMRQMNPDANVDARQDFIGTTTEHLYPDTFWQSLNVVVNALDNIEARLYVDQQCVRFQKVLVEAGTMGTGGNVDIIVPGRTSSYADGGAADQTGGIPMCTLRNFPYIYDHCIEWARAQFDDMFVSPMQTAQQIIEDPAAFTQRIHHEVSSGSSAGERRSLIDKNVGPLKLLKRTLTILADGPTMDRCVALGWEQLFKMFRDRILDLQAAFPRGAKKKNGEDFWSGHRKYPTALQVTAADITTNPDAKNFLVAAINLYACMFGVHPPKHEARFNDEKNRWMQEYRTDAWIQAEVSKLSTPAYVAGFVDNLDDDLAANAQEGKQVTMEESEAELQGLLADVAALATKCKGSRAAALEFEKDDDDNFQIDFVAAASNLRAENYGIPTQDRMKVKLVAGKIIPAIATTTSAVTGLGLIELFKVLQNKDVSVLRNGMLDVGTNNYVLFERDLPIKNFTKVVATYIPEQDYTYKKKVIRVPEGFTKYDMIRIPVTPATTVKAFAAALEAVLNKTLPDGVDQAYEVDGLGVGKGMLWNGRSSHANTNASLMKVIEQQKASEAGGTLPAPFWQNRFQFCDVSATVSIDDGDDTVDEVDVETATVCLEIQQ", "assay": "Leishmania donovani Ubiquitin Activating Enzyme (LdE1)", "format": "functional", "conditions": "30 µM"}, "[3]": {"target": "Sialic acid-binding Ig-like lectin 9 (Homo sapiens) (UniProt Q9Y336)", "sequence (Q9Y336 whole entry)": "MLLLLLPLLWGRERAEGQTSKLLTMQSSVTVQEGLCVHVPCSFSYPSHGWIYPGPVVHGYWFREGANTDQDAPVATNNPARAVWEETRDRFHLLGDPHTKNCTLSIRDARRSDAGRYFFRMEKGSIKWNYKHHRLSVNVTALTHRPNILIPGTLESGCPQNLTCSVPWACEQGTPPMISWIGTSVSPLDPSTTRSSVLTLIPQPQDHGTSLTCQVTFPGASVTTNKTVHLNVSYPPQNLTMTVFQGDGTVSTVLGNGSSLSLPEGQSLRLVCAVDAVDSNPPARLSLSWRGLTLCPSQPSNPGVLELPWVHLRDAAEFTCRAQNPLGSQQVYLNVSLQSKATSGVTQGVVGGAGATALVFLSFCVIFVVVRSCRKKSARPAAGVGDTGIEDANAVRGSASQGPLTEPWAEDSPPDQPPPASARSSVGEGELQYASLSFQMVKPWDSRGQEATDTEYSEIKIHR", "assay": "Hs-Siglec9 ALPHAscreen SOP 20170721", "conditions": "10 µM"}, "[4]": {"tested_on": "Trypanosoma cruzi", "assay": "Trypanosoma cruzi phosphomannomutase and mannose-1-phosphate guanylyltransferase assay", "format": "functional", "conditions": "10 µM"}, "[5]": {"target": "T2, Arginase-2, mitochondrial (Homo sapiens) (UniProt P78540)", "T2 sequence (whole entry)": "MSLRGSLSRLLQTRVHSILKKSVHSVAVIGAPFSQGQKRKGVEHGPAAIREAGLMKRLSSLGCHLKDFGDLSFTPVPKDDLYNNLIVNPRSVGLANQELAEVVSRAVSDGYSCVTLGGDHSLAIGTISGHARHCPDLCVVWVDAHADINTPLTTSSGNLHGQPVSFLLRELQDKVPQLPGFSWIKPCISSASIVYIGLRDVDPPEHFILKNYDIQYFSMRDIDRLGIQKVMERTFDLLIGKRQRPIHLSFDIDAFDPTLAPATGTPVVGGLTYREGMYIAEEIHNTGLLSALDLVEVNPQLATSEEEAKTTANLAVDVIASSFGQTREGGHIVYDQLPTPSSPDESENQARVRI", "assay": "in vitro enzyme assay to detect the production of urea directly proportional to the activity of Arginase II; further: in the data most compounds retested in dose-response had high values", "format": "functional", "conditions": "33.3 µM"}, "[6]": {"target": "T3, Proteasome subunit beta (Trypanosoma cruzi) (UniProt O96673)", "T3 sequence (whole entry)": "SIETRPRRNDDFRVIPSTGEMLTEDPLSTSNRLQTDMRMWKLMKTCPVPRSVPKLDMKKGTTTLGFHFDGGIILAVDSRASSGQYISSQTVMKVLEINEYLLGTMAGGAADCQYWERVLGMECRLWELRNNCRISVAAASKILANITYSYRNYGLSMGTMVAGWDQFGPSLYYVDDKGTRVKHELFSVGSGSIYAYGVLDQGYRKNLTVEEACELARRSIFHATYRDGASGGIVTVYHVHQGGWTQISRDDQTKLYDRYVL", "assay": "Trypanosoma cruzi proteasome chymotrypsin-like activity (TcProtChymo) assay; further: in the data most compounds retested in dose-response had high values.", "format": "functional", "conditions": "9.37 µM"}, "[7]": {"species_on_record": "Homo sapiens", "assay": "To identify inhibition of the IFN signalling (Jak-Stat) pathway via expression of an eGFP reporter gene under the control of an IFN-stimulated response element (ISRE) containing MxA promoter.", "format": "functional", "conditions": "30 µM"}, "[8]": {"target": "T4, Tyrosyl-tRNA synthetase, putative (Trypanosoma cruzi (strain CL Brener)) (UniProt Q4DSP6)", "T4 sequence (whole entry)": "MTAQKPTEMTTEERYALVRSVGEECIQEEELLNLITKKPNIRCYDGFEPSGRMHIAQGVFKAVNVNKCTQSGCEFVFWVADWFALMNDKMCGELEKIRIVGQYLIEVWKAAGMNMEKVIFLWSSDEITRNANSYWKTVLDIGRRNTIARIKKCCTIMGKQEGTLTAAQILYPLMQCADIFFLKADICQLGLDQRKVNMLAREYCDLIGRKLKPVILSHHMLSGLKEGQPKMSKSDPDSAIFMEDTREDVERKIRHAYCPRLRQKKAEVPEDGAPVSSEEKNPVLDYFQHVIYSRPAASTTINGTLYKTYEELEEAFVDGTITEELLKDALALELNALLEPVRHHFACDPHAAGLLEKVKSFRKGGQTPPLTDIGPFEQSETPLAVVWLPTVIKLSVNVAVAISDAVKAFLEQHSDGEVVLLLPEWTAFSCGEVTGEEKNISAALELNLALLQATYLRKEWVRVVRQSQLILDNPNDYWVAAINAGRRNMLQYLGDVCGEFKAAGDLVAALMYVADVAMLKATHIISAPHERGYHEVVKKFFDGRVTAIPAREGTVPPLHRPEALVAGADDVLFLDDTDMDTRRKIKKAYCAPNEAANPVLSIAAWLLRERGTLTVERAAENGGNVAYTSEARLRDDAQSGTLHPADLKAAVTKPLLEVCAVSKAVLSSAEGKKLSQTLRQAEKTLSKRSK", "assay": "Trypanosoma cruzi tyrosyl tRNA synthetase (TcYRS) _High Tyrosine SOP; further: in the data most compounds retested in dose-response had high values", "format": "functional", "conditions": "30 µM"}, "[9]": {"target": "T4, Tyrosyl-tRNA synthetase, putative (Trypanosoma cruzi (strain CL Brener))", "assay": "Trypanosoma cruzi tyrosyl tRNA synthetase (TcYRS) SOP", "format": "functional", "conditions": "30 µM"}, "[10]": {"target": "Chromo domain-containing protein 1 (Saccharomyces cerevisiae (strain ATCC 204508 / S288c) (Baker's yeast)) (UniProt P32657)", "sequence (P32657 whole entry, the tested form may be a part)": "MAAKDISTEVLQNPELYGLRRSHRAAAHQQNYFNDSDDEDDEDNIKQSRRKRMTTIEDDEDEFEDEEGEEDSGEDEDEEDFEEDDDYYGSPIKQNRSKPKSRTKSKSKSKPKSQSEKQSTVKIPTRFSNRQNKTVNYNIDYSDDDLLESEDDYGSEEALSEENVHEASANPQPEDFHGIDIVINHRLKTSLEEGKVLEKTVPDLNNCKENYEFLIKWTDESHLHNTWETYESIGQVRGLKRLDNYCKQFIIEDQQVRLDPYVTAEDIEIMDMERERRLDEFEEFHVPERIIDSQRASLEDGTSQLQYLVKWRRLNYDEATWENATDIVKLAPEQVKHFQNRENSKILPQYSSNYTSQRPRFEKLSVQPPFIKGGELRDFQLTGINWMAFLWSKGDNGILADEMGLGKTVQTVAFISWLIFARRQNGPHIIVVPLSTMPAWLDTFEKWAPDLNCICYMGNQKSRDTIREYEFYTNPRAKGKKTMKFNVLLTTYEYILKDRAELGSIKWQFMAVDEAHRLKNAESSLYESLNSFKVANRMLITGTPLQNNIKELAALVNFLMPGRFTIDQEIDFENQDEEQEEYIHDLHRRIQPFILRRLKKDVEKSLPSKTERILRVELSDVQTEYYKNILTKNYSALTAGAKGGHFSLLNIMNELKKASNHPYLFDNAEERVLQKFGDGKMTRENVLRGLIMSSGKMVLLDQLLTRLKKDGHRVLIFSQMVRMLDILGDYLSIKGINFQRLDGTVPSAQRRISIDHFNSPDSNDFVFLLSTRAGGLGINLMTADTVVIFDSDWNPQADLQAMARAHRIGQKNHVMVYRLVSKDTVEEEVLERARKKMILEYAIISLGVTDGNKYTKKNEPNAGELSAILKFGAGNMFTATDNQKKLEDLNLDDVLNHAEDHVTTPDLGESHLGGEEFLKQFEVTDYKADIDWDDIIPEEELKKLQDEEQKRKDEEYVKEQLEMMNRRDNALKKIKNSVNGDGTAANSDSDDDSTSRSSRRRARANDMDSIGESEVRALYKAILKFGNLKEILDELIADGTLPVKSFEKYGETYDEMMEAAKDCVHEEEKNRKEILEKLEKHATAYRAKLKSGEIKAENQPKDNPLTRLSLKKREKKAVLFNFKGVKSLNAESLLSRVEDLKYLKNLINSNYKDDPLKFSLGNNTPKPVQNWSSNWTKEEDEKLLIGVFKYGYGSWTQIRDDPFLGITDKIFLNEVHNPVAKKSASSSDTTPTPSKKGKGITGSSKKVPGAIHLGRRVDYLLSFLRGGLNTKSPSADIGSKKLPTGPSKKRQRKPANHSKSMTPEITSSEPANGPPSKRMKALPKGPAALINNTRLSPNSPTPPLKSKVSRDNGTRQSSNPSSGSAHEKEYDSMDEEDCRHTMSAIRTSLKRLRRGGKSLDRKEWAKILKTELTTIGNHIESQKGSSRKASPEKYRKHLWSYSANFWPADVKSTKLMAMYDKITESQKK", "assay": "ScCHD-1 Enzyme Inhibition Assay; further: in the data most compounds retested in dose-response had high values", "format": "functional", "conditions": "30 µM"}, "[11]": {"tested_on": "N/A", "assay": "Trypanosoma cruzi proteasome luciferase counter-screen", "format": "functional", "conditions": "9.37 µM"}},
  "note": "Several values for one entry are separate records, joined by “and”; a condition that tells them apart may be missing. Identical values can stand only once. For some of these results: Potency and affinity values are given separately.",
  "data": [
    {"smiles": "Cc1nn2cccnc2c1C(=O)N1CCCC(n2ccnc2)C1", "note": "(stereo not given)", "values": [
      {"measurement": "Percent Effect", "setting": "[1]", "value": 0.231, "unit": "%"},
      {"measurement": "Percent Effect", "setting": "[2]", "value": 13.3, "unit": "%"},
      {"measurement": "Percent Effect", "setting": "[3]", "value": -7.92, "unit": "%"},
      {"measurement": "Percent Effect", "setting": "[4]", "value": -2.21, "unit": "%"},
      {"measurement": "Percent Effect", "setting": "[5]", "value": 0, "unit": "%"},
      {"measurement": "Percent Effect", "setting": "[6]", "value": 8.23, "unit": "%"},
      {"measurement": "Percent Effect", "setting": "[7]", "value": 2.09, "unit": "%"},
      {"measurement": "Percent Effect", "setting": "[8]", "value": 3.68, "unit": "%"},
      {"measurement": "Percent Effect", "setting": "[9]", "value": 12.8, "unit": "%"},
      {"measurement": "Percent Effect", "setting": "[10]", "value": -11.1, "unit": "%"}
    ]},
    {"smiles": "COc1ccccc1OC1CCN(Cc2cnc(N(C)C)nc2)CC1", "values": [
      {"measurement": "Percent Effect", "setting": "[1]", "value": -8.85, "unit": "%"},
      {"measurement": "Percent Effect", "setting": "[2]", "value": 0, "unit": "%"},
      {"measurement": "Percent Effect", "setting": "[3]", "value": 3.25, "unit": "%"},
      {"measurement": "Percent Effect", "setting": "[4]", "value": -1.84, "unit": "%"},
      {"measurement": "Percent Effect", "setting": "[5]", "value": -3.15, "unit": "%"},
      {"measurement": "Percent Effect", "setting": "[11]", "value": "13.7% and 17.2%"},
      {"measurement": "Percent Effect", "setting": "[7]", "value": 1.97, "unit": "%"},
      {"measurement": "Percent Effect", "setting": "[8]", "value": 3.72, "unit": "%"},
      {"measurement": "Percent Effect", "setting": "[9]", "value": 9.76, "unit": "%"},
      {"measurement": "Percent Effect", "setting": "[10]", "value": -4, "unit": "%"}
    ]},
    {"smiles": "CNC(=O)CN1CCCC12CCN(C(=O)c1ccsc1)CC2", "values": [
      {"measurement": "Percent Effect", "setting": "[1]", "value": -4.84, "unit": "%"},
      {"measurement": "Percent Effect", "setting": "[2]", "value": 27.3, "unit": "%"},
      {"measurement": "Percent Effect", "setting": "[3]", "value": 3.61, "unit": "%"},
      {"measurement": "Percent Effect", "setting": "[4]", "value": 3.94, "unit": "%"},
      {"measurement": "Percent Effect", "setting": "[5]", "value": -1.83, "unit": "%"},
      {"measurement": "Percent Effect", "setting": "[6]", "value": 5.06, "unit": "%"},
      {"measurement": "Percent Effect", "setting": "[7]", "value": 1.81, "unit": "%"},
      {"measurement": "Percent Effect", "setting": "[8]", "value": 6.76, "unit": "%"},
      {"measurement": "Percent Effect", "setting": "[9]", "value": -92.5, "unit": "%"},
      {"measurement": "Percent Effect", "setting": "[10]", "value": -11.2, "unit": "%"}
    ]},
    {"smiles": "Cc1nc[nH]c1CN1CCN(C(=O)CCC(F)(F)F)[C@H]2CS(=O)(=O)C[C@H]21", "values": [
      {"measurement": "Percent Effect", "setting": "[1]", "value": -7.21, "unit": "%"},
      {"measurement": "Percent Effect", "setting": "[2]", "value": 2.7, "unit": "%"},
      {"measurement": "Percent Effect", "setting": "[3]", "value": 12, "unit": "%"},
      {"measurement": "Percent Effect", "setting": "[4]", "value": 7.66, "unit": "%"},
      {"measurement": "Percent Effect", "setting": "[5]", "value": 14.3, "unit": "%"},
      {"measurement": "Percent Effect", "setting": "[6]", "value": 15.1, "unit": "%"},
      {"measurement": "Percent Effect", "setting": "[7]", "value": 11.2, "unit": "%"},
      {"measurement": "Percent Effect", "setting": "[8]", "value": 7.98, "unit": "%"},
      {"measurement": "Percent Effect", "setting": "[9]", "value": 12.2, "unit": "%"},
      {"measurement": "Percent Effect", "setting": "[10]", "value": -1.8, "unit": "%"}
    ]}
  ]
}
